The entries come from a sample that favours hits as a whole.
FECH inh: blocks human mitochondrial ferrochelatase activity; P22830; purified FECH, Ni-mesoporphyrin absorbance 550 nm; calls only at 10 µM (by protocol); 20,000 tested, 3.3% active; AID 1671448;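 active = enzyme reaction rate more than 3 SD below the solvent-only control wells on the same plate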;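 note: lower slope than DMSO wells means FECH inhibition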
Target sequence (P22830 whole entry, looked up): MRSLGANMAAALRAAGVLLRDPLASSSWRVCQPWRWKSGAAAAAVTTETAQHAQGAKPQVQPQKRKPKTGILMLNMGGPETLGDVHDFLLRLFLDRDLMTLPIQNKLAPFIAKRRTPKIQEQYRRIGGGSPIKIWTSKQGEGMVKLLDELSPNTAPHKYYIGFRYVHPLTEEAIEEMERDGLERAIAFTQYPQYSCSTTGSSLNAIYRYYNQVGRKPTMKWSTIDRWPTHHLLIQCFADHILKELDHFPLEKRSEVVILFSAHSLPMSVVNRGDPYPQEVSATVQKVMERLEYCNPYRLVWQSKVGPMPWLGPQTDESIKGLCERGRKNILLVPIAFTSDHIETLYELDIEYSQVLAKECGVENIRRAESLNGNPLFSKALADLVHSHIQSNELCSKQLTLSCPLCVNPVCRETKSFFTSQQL
* marks the source's active call; other numbers are inactive results; i = inactive; + = active, no number.

SMILES	FECH inh
Cn1cnc(S(=O)(=O)Nc2ccc(S(N)(=O)=O)cc2)c1	i
Cc1cc2nc(C(=O)N3CCCN(C)C4(CCN(C)CC4)C3)cc(C)n2n1	i
CCCc1c(C)nc2ncnn2c1Sc1ccc(NC(=O)c2cc(OC)c(OC)c(OC)c2)cc1	i
Cc1cccc(CN2CC(=O)N(Cc3ccc(Cl)cc3)c3ccccc3S2(=O)=O)c1	i
COc1ccccc1NC(=O)C1CCCN1S(=O)(=O)c1cc2c(cc1C)NC(=O)CO2 (centres undefined)	i
CCSc1nc(CC(=O)NCCc2nc3ccccc3c(=O)[nH]2)cs1	i
CCC(C)N(Cc1ccc(CO)o1)Cc1ccccc1Cl (centres undefined)	i
Cc1ccc(CN2CCCN(CC(=O)Nc3ccc(C)cc3)S2(=O)=O)cc1	+
Cc1cccc(N2CCN(c3ncc(NS(=O)(=O)c4cccc(F)c4)cc3C(=O)O)CC2C)c1 (centres undefined)	i
Cc1ccn(-c2ccc(NC(C)C)cc2)n1	i
COc1ccc(S(N)(=O)=O)cc1-c1noc(C2CCCCC2)n1	i
CO[C@H]1CN(c2nnnn2-c2ccc(Oc3ccccc3)cc2)CC[C@H]1N	i
COc1ccc(-c2cc3n(n2)CCC(=O)N3Cc2ccc(C(=O)NCCCN3CCCC3)cc2)cc1	i
CN1CCN(Cc2cc(=O)n3[nH]c(-c4ccc(C(C)(C)C)cc4)nc3n2)CC1	i
Nc1nc(N2CCCCCC2)ncc1S(=O)(=O)c1cccs1	+
CCOc1cc(C(=O)Nc2cccc(N3CCCS3(=O)=O)c2)cc(OCC)c1OCC	i
CCOc1ccc(C(=O)Nc2c(C)nc3nc(C(C)C)[nH]n3c2=O)cc1	i
CCc1ccccc1NCc1cc(=O)n2[nH]c(-c3ccc(C(C)(C)C)cc3)nc2n1	+
Cc1ccc(NC(=O)CN2CCN(Cc3ccccc3Cl)S2(=O)=O)cc1	i
Cc1cc(N(C)C)nc(N2CCN(S(=O)(=O)c3ccc(Cl)cc3)CC2)n1	i
COc1ccc(Nc2nc(NCCCOC(C)C)nc3c2cnn3-c2ccccc2)cc1	i
CCOCCCNc1nc(Nc2ccc(C)cc2)c2cnn(-c3ccccc3)c2n1	i
CCCc1c(C)nc2ncnn2c1Sc1ccc(NS(=O)(=O)c2ccc(C)c(C)c2)cc1	i
CCc1c(C)nc2ncnn2c1Sc1ccc(NC(=O)c2ccccc2C)cc1	+
CCc1c(C)nc2ncnn2c1Sc1ccc(NC(=O)Nc2ccccc2Br)cc1	i
SMILES	FECH inh
Cc1cc(C)n(-c2cc(NCc3ccccc3Cl)ncn2)n1	i
Cc1ccc(NCc2nc3nc4c(c(=O)n3[nH]2)CCC4)c(C)c1	+
O=C(CSCc1nc(-c2ccccc2)no1)NCc1ccco1	i
CCOc1ccccc1NC(=O)CN1CCN(Cc2ccccc2Cl)S1(=O)=O	i
Cc1cc(-c2cc(F)ccc2C)nc(N)n1	i
FC(F)(F)c1ccc(-c2ccnc3[nH]ccc23)nc1	i
COc1ccc(Cn2c(CNS(=O)(=O)c3ccc(Cl)cc3)nc3cccnc32)cc1	i
Cc1cccc(NC(=O)Nc2c(C)nc3nc[nH]n3c2=O)c1	i
O=C(N[C@@H]1c2ccccc2C2(CCNCC2)[C@H]1OCc1cccnc1)c1ccco1	i
CCc1ncc2c(n1)CN(C(=O)c1ccc(N3CCCC3=O)cc1)C2	i
CCOC(=O)c1cc2n(n1)CC(C)(C(=O)NCCC(C)C)N(c1ccc(Cl)cc1)C2=O (centres undefined)	i
COc1ccc(C(=O)N2CCc3c(c(C(=O)NCc4ccccc4)nn3C)C2)cc1	i
Cc1cccc(CN2CCN(CC(=O)Nc3cc(C)ccc3C)S2(=O)=O)c1	+
CC(=O)N(C)c1ccc(NC(=O)CNCC(O)c2ccccc2Cl)cc1 (centres undefined)	i
Cc1cccc(N(Cc2nc3nc(C)cc(C)n3n2)S(=O)(=O)c2ccccc2)c1	i
Cc1ccc2[nH]c(=O)cc(C(=O)NC3CC(=O)N(CC4CCCCC4)C3)c2c1 (centres undefined)	i
Cc1ccc(S(=O)(=O)Nc2cnc(N3CC=C(c4ccccc4C)CC3)c(C(=O)O)c2)cc1	+
Cc1ccc(C(=O)N(Cc2nc3nc(C)cc(C)n3n2)c2ccc(Cl)cc2)cc1	i
c1cncc(NCCNc2nccc(C3CCCC3)n2)c1	i
CCN(CC)c1nccc(-c2cc(C(=O)O)ccn2)n1	i
CCCn1c(CNS(=O)(=O)c2ccc(Cl)cc2)nc2cccnc21	i
CCc1nc(C)sc1CNC(=O)c1cc2n(n1)CCCNC2	i
O=S(=O)(Nc1nc2n(n1)C(c1ccc(F)cc1)C=C(c1ccccc1)N2)c1ccc(Cl)cc1 (centres undefined)	i
COc1ccc(-c2cc(C(=O)Nc3ccc(C)cc3C)[nH]n2)cc1S(N)(=O)=O	i
Clc1ccc(Nc2nc(NCC3CCCO3)nc3c2cnn3-c2ccccc2)cc1 (centres undefined)	+
